Reference: the supplement of paper PMC9446081
± gives the standard deviation of the averaged measurements.

Assays:
Assay in all cases: relative enzymatic activity vs untreated control (fraction); higher = less inhibition
Settings in all cases: 100 µM; incubation time: 2 h at 37 C
DNA gyrase = system: DNA gyrase
Experimental: (§1)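 In vitro enzymatic inhibition assays (ProFoldin kits) for 12 purified essential E. coli enzymes or complexes, each treated with 218 active antibacterial compounds at 100 µM for 2 h at 37°C. Read-outs were fluorescence or absorbance (phosphate detection, dye binding), converted to activity via standard curves and expressed relative to untreated DMSO controls.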

DNA helicase = DNA helicase (UniProt P0ACB1)
DNA helicase, sequence (P0ACB1 whole entry): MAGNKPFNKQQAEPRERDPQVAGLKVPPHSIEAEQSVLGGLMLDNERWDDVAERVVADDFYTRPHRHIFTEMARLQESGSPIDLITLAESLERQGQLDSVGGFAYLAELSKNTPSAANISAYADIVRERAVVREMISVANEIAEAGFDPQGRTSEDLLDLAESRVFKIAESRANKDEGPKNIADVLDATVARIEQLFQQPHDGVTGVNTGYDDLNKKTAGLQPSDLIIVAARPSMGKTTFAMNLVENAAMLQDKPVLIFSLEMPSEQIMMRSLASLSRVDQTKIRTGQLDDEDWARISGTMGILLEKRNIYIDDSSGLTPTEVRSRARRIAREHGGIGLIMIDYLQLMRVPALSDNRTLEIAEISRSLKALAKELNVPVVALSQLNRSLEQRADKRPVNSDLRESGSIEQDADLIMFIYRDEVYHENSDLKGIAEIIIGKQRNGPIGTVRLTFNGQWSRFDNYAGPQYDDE
Experimental: as §1

DNA ligase = DNA ligase (UniProt B1XA82)
DNA ligase, sequence (B1XA82 whole entry): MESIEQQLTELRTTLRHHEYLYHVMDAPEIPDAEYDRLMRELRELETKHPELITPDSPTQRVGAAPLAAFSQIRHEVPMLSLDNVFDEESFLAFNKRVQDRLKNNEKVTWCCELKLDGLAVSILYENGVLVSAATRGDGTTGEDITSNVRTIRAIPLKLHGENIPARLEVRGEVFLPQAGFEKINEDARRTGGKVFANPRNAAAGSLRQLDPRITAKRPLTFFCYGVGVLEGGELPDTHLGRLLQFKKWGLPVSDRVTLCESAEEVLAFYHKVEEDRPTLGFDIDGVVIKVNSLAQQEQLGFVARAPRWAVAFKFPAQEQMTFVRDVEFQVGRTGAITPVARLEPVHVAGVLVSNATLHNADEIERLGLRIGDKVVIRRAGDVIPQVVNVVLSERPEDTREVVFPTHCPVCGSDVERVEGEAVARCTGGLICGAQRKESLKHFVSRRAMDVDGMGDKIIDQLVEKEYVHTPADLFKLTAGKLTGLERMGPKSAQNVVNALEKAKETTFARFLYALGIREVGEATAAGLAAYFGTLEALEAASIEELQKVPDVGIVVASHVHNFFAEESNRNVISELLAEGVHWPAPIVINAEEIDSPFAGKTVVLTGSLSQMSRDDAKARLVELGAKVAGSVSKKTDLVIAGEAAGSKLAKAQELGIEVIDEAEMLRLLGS
Experimental: as §1

DNA polymerase = DNA polymerase (UniProt P10443)
DNA polymerase, sequence (P10443 whole entry): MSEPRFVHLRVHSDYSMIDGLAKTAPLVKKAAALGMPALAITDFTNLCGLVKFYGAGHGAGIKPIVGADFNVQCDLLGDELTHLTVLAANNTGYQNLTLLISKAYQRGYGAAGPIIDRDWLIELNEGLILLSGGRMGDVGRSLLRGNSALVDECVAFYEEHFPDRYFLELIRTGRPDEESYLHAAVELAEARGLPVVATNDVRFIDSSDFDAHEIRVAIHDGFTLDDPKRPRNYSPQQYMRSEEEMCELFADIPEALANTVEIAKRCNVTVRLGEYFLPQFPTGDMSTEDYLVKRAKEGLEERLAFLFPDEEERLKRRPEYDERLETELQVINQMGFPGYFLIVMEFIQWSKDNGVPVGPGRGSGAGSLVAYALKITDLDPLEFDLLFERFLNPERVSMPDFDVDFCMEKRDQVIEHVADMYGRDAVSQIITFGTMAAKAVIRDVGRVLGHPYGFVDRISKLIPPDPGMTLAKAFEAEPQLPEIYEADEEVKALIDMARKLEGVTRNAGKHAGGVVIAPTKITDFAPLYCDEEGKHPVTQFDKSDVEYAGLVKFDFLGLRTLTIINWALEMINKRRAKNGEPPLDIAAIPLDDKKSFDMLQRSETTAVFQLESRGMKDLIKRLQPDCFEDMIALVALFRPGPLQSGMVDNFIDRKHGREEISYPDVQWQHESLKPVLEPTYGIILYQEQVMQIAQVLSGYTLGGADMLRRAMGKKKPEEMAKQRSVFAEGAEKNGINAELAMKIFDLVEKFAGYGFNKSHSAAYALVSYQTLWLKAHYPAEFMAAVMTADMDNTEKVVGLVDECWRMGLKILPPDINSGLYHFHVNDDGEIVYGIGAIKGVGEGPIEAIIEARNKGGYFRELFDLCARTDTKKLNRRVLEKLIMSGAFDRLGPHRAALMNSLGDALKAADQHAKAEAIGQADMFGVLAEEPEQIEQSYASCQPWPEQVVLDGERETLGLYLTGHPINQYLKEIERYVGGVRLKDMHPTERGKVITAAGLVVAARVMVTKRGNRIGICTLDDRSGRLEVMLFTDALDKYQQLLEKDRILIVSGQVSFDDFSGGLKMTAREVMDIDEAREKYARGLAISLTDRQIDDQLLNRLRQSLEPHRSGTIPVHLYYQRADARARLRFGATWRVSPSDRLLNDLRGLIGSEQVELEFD
Experimental: as §1

DNA primase = DNA primase (UniProt P0ABS7)
DNA primase, sequence (P0ABS7 whole entry): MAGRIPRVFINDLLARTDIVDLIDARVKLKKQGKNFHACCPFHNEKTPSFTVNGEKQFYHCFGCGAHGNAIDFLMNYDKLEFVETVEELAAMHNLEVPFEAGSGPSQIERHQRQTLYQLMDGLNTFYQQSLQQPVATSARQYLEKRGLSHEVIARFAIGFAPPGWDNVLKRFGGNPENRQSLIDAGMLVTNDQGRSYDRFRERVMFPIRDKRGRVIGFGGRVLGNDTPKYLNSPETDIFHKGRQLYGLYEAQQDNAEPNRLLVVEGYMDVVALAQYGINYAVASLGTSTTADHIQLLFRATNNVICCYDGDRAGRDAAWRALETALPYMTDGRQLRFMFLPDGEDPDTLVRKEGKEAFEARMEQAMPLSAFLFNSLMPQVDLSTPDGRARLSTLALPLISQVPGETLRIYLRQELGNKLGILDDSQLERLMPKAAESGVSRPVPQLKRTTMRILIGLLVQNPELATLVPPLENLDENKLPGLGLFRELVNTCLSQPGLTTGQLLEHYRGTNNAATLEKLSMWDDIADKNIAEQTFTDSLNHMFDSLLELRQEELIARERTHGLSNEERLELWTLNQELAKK
Experimental: as §1

GlmU = GlmU (UniProt A7ZTU1)
GlmU, sequence (A7ZTU1 whole entry, looked up): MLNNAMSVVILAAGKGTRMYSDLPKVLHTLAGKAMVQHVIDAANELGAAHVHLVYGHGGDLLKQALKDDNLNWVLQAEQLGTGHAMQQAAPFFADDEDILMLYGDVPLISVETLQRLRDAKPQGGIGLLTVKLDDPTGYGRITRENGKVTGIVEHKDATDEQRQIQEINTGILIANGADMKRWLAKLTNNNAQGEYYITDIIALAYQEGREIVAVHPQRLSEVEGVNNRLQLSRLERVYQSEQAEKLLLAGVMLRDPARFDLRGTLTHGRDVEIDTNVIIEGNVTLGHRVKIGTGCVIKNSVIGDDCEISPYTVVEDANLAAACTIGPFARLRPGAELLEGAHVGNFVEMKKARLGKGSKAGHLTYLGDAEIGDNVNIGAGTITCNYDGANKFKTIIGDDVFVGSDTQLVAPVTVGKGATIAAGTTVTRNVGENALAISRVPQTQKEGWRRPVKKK
Experimental: as §1

Guanlyate kinase = Guanlyate kinase (UniProt Q0TBG1)
Guanlyate kinase, sequence (Q0TBG1 whole entry): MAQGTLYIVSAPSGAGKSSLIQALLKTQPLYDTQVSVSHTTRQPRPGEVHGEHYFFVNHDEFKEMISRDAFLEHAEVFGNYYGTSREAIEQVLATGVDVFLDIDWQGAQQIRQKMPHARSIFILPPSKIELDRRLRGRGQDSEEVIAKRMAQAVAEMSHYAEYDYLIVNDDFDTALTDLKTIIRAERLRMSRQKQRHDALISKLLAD
Experimental: as §1

MurA = MurA (UniProt Q3YX52)
MurA, sequence (Q3YX52 whole entry): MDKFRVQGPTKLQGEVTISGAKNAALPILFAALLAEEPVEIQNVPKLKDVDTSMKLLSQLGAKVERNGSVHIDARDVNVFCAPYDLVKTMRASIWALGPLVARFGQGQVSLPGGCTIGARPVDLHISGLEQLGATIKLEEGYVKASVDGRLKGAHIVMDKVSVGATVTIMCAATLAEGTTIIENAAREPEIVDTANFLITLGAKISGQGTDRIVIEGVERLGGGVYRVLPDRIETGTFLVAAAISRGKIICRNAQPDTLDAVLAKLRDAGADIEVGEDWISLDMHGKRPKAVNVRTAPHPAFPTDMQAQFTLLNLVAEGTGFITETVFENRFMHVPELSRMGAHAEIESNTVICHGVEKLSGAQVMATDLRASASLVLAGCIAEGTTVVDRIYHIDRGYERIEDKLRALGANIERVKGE
Experimental: as §1

RNA polymerase = system: RNA polymerase
Experimental: as §1

Compound	relative enzymatic activity (DNA gyrase)	relative enzymatic activity (DNA helicase)	relative enzymatic activity (DNA ligase)	relative enzymatic activity (DNA polymerase)	relative enzymatic activity (DNA primase)	relative enzymatic activity (GlmU)	relative enzymatic activity (Guanlyate kinase)	relative enzymatic activity (MurA)	relative enzymatic activity (RNA polymerase)
CCCCCCCCCCCCCCCC[N+](C)(C)C.[Br-]	1.21 ± 0.19	0.026 ± 0.0026	0.171 ± 0.036	0.0569 ± 0.0052	0.371 ± 0.042	0.235 ± 0.047	0.6144 ± 0.0056	0.0751 ± 0.018	0.162 ± 0.021
Cc1c(N)nc([C@H](CC(N)=O)NC[C@@H](N)C(N)=O)nc1C(=O)N[C@H](C(=O)N[C@@H](C)[C@H](O)[C@@H](C)C(=O)N[C@@H](C(=O)NCCc1nc(-c2nc(C(=O)NCCC[S+](C)C)cs2)cs1)[C@@H](C)O)[C@@H](O[C@H]1O[C@H](CO)[C@H](O)[C@@H](O)[C@H]1O[C@H]1O[C@H](CO)[C@@H](O)[C@H](OC(N)=O)[C@@H]1O)c1c[nH]cn1	0.0451 ± 0.064	0.749 ± 0.38	1.26 ± 0.078	0.485 ± 0.028	0.878 ± 0.06	0.998 ± 0.07	0.96 ± 0.12	0.863 ± 0.16	0.866 ± 0.032
O=[N+]([O-])C(Br)(CO)CO	0.108 ± 0.15	0.618 ± 0.27	0.897 ± 0.11	0.327 ± 0.015	0.596 ± 0.031	0.198 ± 0.059	0.943 ± 0.084	0.0632 ± 0.019	0.348 ± 0.045
Oc1cc(Cl)ccc1Oc1ccc(Cl)cc1Cl	1.04 ± 0.057	0.187 ± 0.1	0.856 ± 0.26	0.495 ± 0.69	0.839 ± 0.013	1.113 ± 0.0014	1 ± 0.059	0.846 ± 0.081	0.935 ± 0.17
CC(=O)[O][Hg][c]1ccccc1	0.0283 ± 0.04	0.415 ± 0.038	1.16 ± 0.04	0.285 ± 0.017	0.749 ± 0.28	0.987 ± 0.21	3.32 ± 0.43	0.474 ± 0.35	0.462 ± 0.044
CN1C(=O)[C@]23CC4=CC=C[C@H](O)[C@H]4N2C(=O)[C@@]1(CO)SS3	0.669 ± 0.11	0.55 ± 0.14	1.06 ± 0.038	0.477 ± 0.68	0.859 ± 0.019	0.992 ± 0.012	0.947 ± 0.12	0.309 ± 0.13	0.838 ± 0.12
CCCCCCCCCCCCCCCC[n+]1ccccc1	1.17 ± 0.056	0.0233 ± 0.0026	0.134 ± 0.0094	0.0267 ± 0.011	0.341 ± 0.023	0.19333 ± 8.8e-05	0.0415 ± 0.016	0.0717 ± 0.02	0.617 ± 0.64
CNC1C(O)C(OC2C(N)CC(N)C(OC3OC(C(C)O)C(O)C(O)C3N)C2O)OCC1(C)O (stereo unspecified)	1.19 ± 0.12	0.447 ± 0.021	1 ± 0.031	1.37 ± 0.52	0.749 ± 0.25	0.973 ± 0.059	0.936 ± 0.045	0.77 ± 0.12	0.879 ± 0.05
[O-][n+]1ccccc1[S][Zn][S]c1cccc[n+]1[O-]	0.849 ± 0.41	0.647 ± 0.14	1.08 ± 0.083	1.1 ± 0.13	0.788 ± 0.27	1.03 ± 0.0055	1.06 ± 0.052	0.109 ± 0.033	0.954 ± 0.052
Cc1c(N)nc([C@H](CC(N)=O)NC[C@@H](N)C(N)=O)nc1C(=O)N[C@H](C(=O)N[C@@H](C)[C@H](O)[C@@H](C)C(=O)N[C@@H](C(=O)NCCc1nc(-c2nc(C(=O)NCCC[S+](C)C)cs2)cs1)[C@@H](C)O)[C@@H](O[C@H]1O[C@H](CO)[C@H](O)[C@@H](O)[C@H]1O[C@H]1O[C@H](CO)[C@@H](O)[C@H](OC(N)=O)[C@@H]1O)c1cnc[nH]1	0.0494 ± 0.07	0.504 ± 0.71	1.121 ± 0.005	0.911 ± 0.2	0.801 ± 0.0016	1.06 ± 0.057	1.03 ± 0.061	0.787 ± 0.087	0.875 ± 0.077
O=[N+]([O-])c1ccc(N(CCO)CCO)c2c1no[n+]2[O-]	1.22 ± 0.18	0.793 ± 0.094	1.49 ± 0.15	0.69 ± 0.21	0.559 ± 0.099	0.935 ± 0.067	0.448 ± 0.049	0.106 ± 0.026	0.679 ± 0.032
O=S(=O)(O)O.Oc1cccc2cccnc12	0.857 ± 0.31	0.653 ± 0.14	1.05 ± 0.1	1.34 ± 0.49	0.441 ± 0.18	0.987 ± 0.048	0.981 ± 0.14	0.768 ± 0.011	0.862 ± 0.094
CN(C)[C@@H]1C(=O)[C@@H](C(N)=O)C(=O)[C@@]2(O)C(=O)[C@H]3C(=O)c4c(O)ccc(Cl)c4[C@@](C)(O)[C@H]3C[C@@H]12	0.69 ± 0.15	0.484 ± 0.12	0.931 ± 0.077	0.474 ± 0.67	0.778 ± 0.016	1.01 ± 0.018	0.879 ± 0.079	0.617 ± 0.21	0.739 ± 0.086
CN(C)[C@@H]1C(=O)C(C(N)=O)=C(O)[C@@]2(O)C(O)=C3C(=O)c4c(O)cccc4[C@](C)(O)[C@H]3C[C@@H]12	1.15 ± 0.25	0.475 ± 0.031	1.06 ± 0.1	1.11 ± 0.24	0.753 ± 0.025	1.05 ± 0.084	0.836 ± 0.089	0.144 ± 0.0081	0.809 ± 0.1
COP(=S)(OC)Oc1cc(Cl)c(Cl)cc1Cl	1.01 ± 0.21	0.105 ± 0.011	0.991 ± 0.28	1.39 ± 0.45	0.737 ± 0.2	1.09 ± 0.043	1.07 ± 0.027	0.585 ± 0.13	0.851 ± 0.025
CCCCCCCCCCCCCCCC[n+]1ccccc1.[Cl-]	1.22 ± 0.054	0.0141 ± 0.0023	0.581 ± 0.2	0.0538 ± 0.0068	0.3763 ± 0.00042	0.16 ± 0.039	0.2 ± 0.092	0.0629 ± 0.0016	0.2601 ± 0.0012
Cc1nc2c(=O)n(C)c(=O)nc-2n(C)n1	0.498 ± 0.2	0.6 ± 0.18	0.827 ± 0.053	1.04 ± 0.11	0.8 ± 0.023	0.927 ± 0.071	0.881 ± 0.045	0.131 ± 0.035	0.925 ± 0.15
Cn1ncnc2c(=O)n(C)c(=O)nc1-2	0.373 ± 0.21	0.533 ± 0.13	1.08 ± 0.28	0.994 ± 0.056	0.758 ± 0.047	0.966 ± 0.021	0.88 ± 0.059	0.129 ± 0.027	0.587 ± 0.6
CN(C)[C@@H]1C(=O)[C@H](C(N)=O)C(=O)[C@@]2(O)C(=O)[C@@H]3C(=O)c4c(O)cccc4[C@@](C)(O)[C@H]3C[C@@H]12	0.891 ± 0.31	0.615 ± 0.21	0.943 ± 0.033	0.874 ± 0.1	0.801 ± 0.02	1.03 ± 0.011	0.846 ± 0.13	0.379 ± 0.13	0.7359 ± 0.0054
CCn1cc(C(=O)[O-])c(=O)c2cc3c(cc21)OCO3.[K+]	0.128 ± 0.074	0.576 ± 0.11	1.21 ± 0.081	1.08 ± 0.18	0.826 ± 0.033	0.959 ± 0.029	0.892 ± 0.14	0.798 ± 0.13	0.7827 ± 0.0058
O=C1C=C2C(=CCOC2O)O1 (stereo unspecified)	0.0893 ± 0.13	0.409 ± 0.021	1.08 ± 0.17	0.547 ± 0.19	0.632 ± 0.14	0.811 ± 0.21	1.09 ± 0.049	0.0624 ± 0.018	0.56 ± 0.17
C[CH2][Hg][S]c1ccccc1C(=O)[O-].[Na+]	0.069 ± 0.018	0.749 ± 0.37	1.12 ± 0.031	0.94 ± 0.3	0.649 ± 0.14	1.07 ± 0.093	1.03 ± 0.11	0.212 ± 0.01	0.959 ± 0.048
CN[C@H]1C[C@@H](N)[C@H](O)[C@@H](O[C@@H]2O[C@H](CO)[C@H](O)[C@@H]3O[C@@]4(O[C@H]23)O[C@H]([C@@H](N)CO)[C@H](O)[C@H](O)[C@H]4O)[C@@H]1O	0.984 ± 0.14	0.571 ± 0.16	0.95 ± 0.14	1.19 ± 0.24	0.883 ± 0.02	1.029 ± 0.0074	0.933 ± 0.098	0.86 ± 0.2	0.8209 ± 0.0048
CC(=O)Oc1ccc(Cl)c2cccnc12	0.756 ± 0.36	0.577 ± 0.29	0.965 ± 0.18	1.09 ± 0.17	0.8364 ± 0.0049	0.987 ± 0.052	0.892 ± 0.12	0.873 ± 0.19	0.7397 ± 0.0065
